# Test results from PubChem BioAssay (NCATS).
# Results filed as inconclusive are left out. Where a call stands in place of a potency, no number is given. The source made the active and inactive calls. The call rests on the fitted dose curve; in most records, active means well fitted curve in the direction sought with a large enough effect; inconclusive means small, poorly fitted or top-dose-only effect, or another doubt; inactive means no such curve, though single readings can be large; an effect the other way counts as inactive or inconclusive.
# Experiments:
# [1] = target: Aldehyde dehydrogenase, mitochondrial (Homo sapiens) (UniProt P05091); assay: qHTS for Inhibitors of the Aldehyde Dehydrogenase Family (ALDH2) Primary screen (AID 2061308); further: nearly all actives have a fitted effect of over 55% in size
# [2] = target: Retinaldehyde dehydrogenase 3 (Homo sapiens) (UniProt P47895); assay: qHTS for Inhibitors of the Aldehyde Dehydrogenase Family (ALDH1A3) Primary screen (AID 2061315)
SMILES,Potency [1],Potency [2]
O=C(O)C1C2C(=O)N(c3ccccc3)C[C@@]23C=C[C@@H]1O3 (some centres undefined),inactive,inactive
N#Cc1nc(Nc2cc(F)cc(F)c2)c2ncn(CCO)c2n1,inactive,inactive
CCC(=O)NC(c1ccc2c(c1)OCO2)c1cc(Cl)c2cccnc2c1O (centres undefined),inactive,inactive
O=C(NC(c1ccco1)c1cc(Cl)c2cccnc2c1O)c1ccsc1 (centres undefined),inactive,inactive
Cc1ccc(-c2nccc(=O)n2CC(=O)N(C)C(C)c2ccco2)cc1 (centres undefined),inactive,inactive
O=C(NCCc1nc2ccccc2n1CCOc1cc(F)ccc1F)C1CCCCC1,inactive,inactive
CCCCNC(=S)NCCCc1cnc[nH]1,inactive,inactive
O=S(=O)(c1ccc2c(c1)OCCO2)N1CCN(S(=O)(=O)c2ccc(F)c(F)c2F)CC1,inactive,inactive
COc1ccc(CCc2nc3c(C)c(-c4c(C)noc4C)c(C)cc3n2CCN2CCOCC2)cc1,inactive,inactive
Cc1cc(C)nc(NC(=S)N2CCN(c3ncccc3C#N)CC2)c1,inactive,inactive
Cc1cccc(CNc2ccnc(-c3ccc(C(F)(F)F)cc3)n2)c1,inactive,inactive
O=[S+]([O-])(c1ccc(N2CCOCC2)nc1)N1CCN([S+](=O)([O-])c2c(F)cccc2F)CC1,inactive,inactive
COc1cccc(CNc2ccc([S+](=O)([O-])Nc3ccccc3)cc2)c1Cl,inactive,inactive
Cc1ccc(NC(=O)c2ccc(-c3nc4ccccc4[nH]3)cc2)cc1Br,inactive,inactive
O=C1NC2=C(C(=O)CCC2)C(c2ccccc2Cl)N1 (centres undefined),inactive,inactive
C#C[C@]1(O)CC[C@H]2[C@@H]3CCC4=C/C(=N/O)CC[C@@H]4[C@H]3CC[C@@]21CC,inactive,inactive
CN1CCN(C(=O)[C@H](Cc2ccc(O[S+](=O)([O-])c3cccc4cnccc34)cc2)N[S+](=O)([O-])c2cccc3cnccc23)CC1,inactive,inactive
N=c1c2c(ccn1-c1ccccc1)Oc1ccc3ccccc3c1C2c1ccccc1 (centres undefined),inactive,inactive
Cc1ccc(Nc2nc(-c3ccncc3)nc3ccccc23)cc1F,inactive,inactive
O=C(Cc1nnc(-c2nc3ccccc3[nH]2)o1)Nc1cc(C(F)(F)F)ccc1Cl,inactive,inactive
CCOc1ccc(CCNC(=O)c2ccc3ccccc3n2)cc1OCC,inactive,inactive
O=C(Cc1ccccc1)Nc1nnc(-c2ccncc2)s1,inactive,inactive

SMILES,Potency [1],Potency [2]
CN1CCN(c2cccc(Nc3nn4c(=O)c5ccccc5nc4s3)c2)CC1,inactive,inactive
Cc1ccc(C[C@H](C(=O)O)N2C(=O)c3ccc(C(=O)O)cc3C2=O)cc1,inactive,inactive
CCC(=O)NC(c1cccs1)c1cc(Cl)c2cccnc2c1O (centres undefined),inactive,inactive
Cn1c2cc(S(C)(=O)=O)sc2c2cnn(Cc3ccccc3F)c(=O)c21,inactive,inactive
COc1cccc(-c2csc3ncnc(Sc4nnnn4C)c23)c1,inactive,inactive
CCCn1c(C)nc2c(NCC3CCCN3CC)nc(C)nc21 (centres undefined),inactive,inactive
Cc1cc(N[S+](=O)([O-])c2ccc(NC(=O)Cc3ccc(F)c(C)c3)cc2)no1,inactive,inactive
O=C(O)CNc1cccc(-c2nn3c(=O)cc(N4CCNCC4)nc3s2)c1,inactive,inactive
O=C(Nc1ccccn1)c1sc2ccccc2c1Cl,inactive,inactive
O=C(c1ccccc1O)N(Cc1ccccc1)Cc1cccs1,inactive,inactive
Cc1ccc(-c2ccc(=O)n(CC(=O)N(C)CCc3ccco3)n2)cc1,inactive,inactive
Cc1cc(NS(=O)(=O)c2ccc(NC(=O)C(C)(C)c3ccc(Cl)c(Cl)c3)cc2)no1,inactive,inactive
Cc1cc(C)cc(N2CCN(C(=S)Nc3cc(C)cc(C)n3)CC2)c1,inactive,inactive
O=c1c2ccccc2nc2sc(Nc3cccc(Br)c3)nn12,inactive,inactive
C=C1C(=O)OC2/C=C(\COC(C)=O)CC/C=C(\C=O)CC(OC(=O)CC(C)C)C12 (centres undefined),inactive,inactive
Cc1cccc(-c2ccc3ncnc(NCc4cccnc4)c3c2)c1,inactive,inactive
Cc1ccccc1C(=O)N1CCc2cc(-c3nc(NC(=O)CC4CCCCC4)sc3C)ccc21,inactive,inactive
Cc1cccc(CNc2ncnc3ccc(-c4ccccc4Cl)cc23)c1,inactive,inactive
CC[C@H]1OC(=O)[C@H](C)[C@@H](O[C@H]2C[C@@](C)(OC)[C@@H](O)[C@H](C)O2)[C@H](C)[C@@H](O[C@@H]2O[C@H](C)C[C@H](N(C)C)[C@H]2O)[C@](C)(O)C[C@@H](C)/C(=N/OCOCCOC)[C@H](C)[C@@H](O)[C@]1(C)O,inactive,inactive
O=C1c2ccccc2C(=O)N1c1ccc(Cl)cc1,inactive,inactive
NC(=O)c1ccccc1-c1noc(-c2ccccc2F)n1,inactive,inactive
O=S(=O)(Nc1nccs1)c1ccc(NCc2cccc(Cl)c2O)cc1,inactive,inactive

SMILES,Potency [1],Potency [2]
Cc1ccc(S(=O)(=O)Nc2cnccc2C(=O)NCc2ccccc2)cc1,inactive,inactive
O=C(Cn1nc(-c2ccc(C(F)(F)F)cc2)ccc1=O)NCCc1ccccc1,inactive,inactive
COc1cc(OC)cc(-c2nnc3n2N=C(c2c(OC)cccc2OC)CS3)c1,inactive,inactive
CC(C)c1ccccc1SC1=NS(=O)(=O)c2ccccc21,inactive,inactive
O=C(Nc1ccccc1)C1CCN(c2nc(-c3ccc(Br)cc3)cs2)CC1,inactive,inactive
CN(C)CCNc1ncnc2ccc(-c3ccc4c(c3)OCO4)cc12,inactive,inactive
Cc1ccc(C(=O)NC(c2ccco2)c2cc(Cl)c3cccnc3c2O)cc1 (centres undefined),inactive,inactive
COc1cc(O)c(C(CC(=O)N2CCC(Cc3ccccc3)CC2)c2ccc3c(c2)OCO3)c(OC)c1 (centres undefined),inactive,inactive
COc1ccc(C2Nc3ccccc3C(=O)N2Cc2cccnc2)cc1COc1c(C)cc(NC(C)=O)cc1C (centres undefined),inactive,inactive
O=C(Nc1cc(F)cc(F)c1)Nc1nnc(-c2ccncc2)s1,inactive,inactive
Cc1cc(C)n2ncc(C(=O)Nc3cccc(C#N)c3)c2n1,inactive,inactive
c1nc(NCCCN2CCOCC2)c2cc(-c3ccc4c(c3)OCO4)ccc2n1,inactive,inactive
Cc1nnc(-c2cnn(C)c2N)n1CCc1cccs1,inactive,inactive
Cc1cc(OCCCSc2nc(-c3ccc(C(C)(C)C)cc3)nc3cc(=O)[nH]n23)ccc1Cl,inactive,inactive
O=C(OCC#CCSc1nnc(-c2cccc3ccccc23)o1)c1cc2ccccc2o1,inactive,inactive
Cc1csc(CNc2ncnc3ccc(-c4cccc(Cl)c4)cc23)c1,inactive,inactive
Oc1ccc(-c2nn[nH]n2)c2cccnc12,inactive,inactive
O=C(O)C[C@H]1CCC(=O)[C@@H]1C/C=C\CCO,inactive,inactive
CCOC(=O)CCc1cc(F)c(S(=O)(=O)N2CCN(S(=O)(=O)c3ccc4c(c3)OCCO4)CC2)cc1F,inactive,inactive
COc1cccc(C2=Nn3c(nnc3-c3ccc(OC)c(OC)c3)SC2)c1,inactive,inactive
Cc1ccc(S(=O)(=O)Nc2ccncc2C(=O)Nc2nc(-c3ccccc3)cs2)cc1,inactive,inactive
COc1ccc(C(=O)Nc2nc(-c3ccccc3)cs2)cc1NS(=O)(=O)c1ccc(C)cc1,inactive,inactive

SMILES,Potency [1],Potency [2]
COc1cccc(CNc2ccc(S(=O)(=O)Nc3cccc(N4CCNCC4)c3)cc2)c1O,inactive,inactive
NCCCC[C@H](N)C(=O)Nc1ccc(Cl)cc1C(=O)c1ccc[nH]1,inactive,inactive
CC(=O)Nc1sc2c(c1-c1ccc3c(c1)OCCCO3)CCNC2,inactive,inactive
CC(O)C(O)/C=C/C=C/C(=O)O[C@@H]1C=C(C(=O)O)[C@](O)(CO)[C@@]2(C)CCCC(C)(C)[C@H]12 (some centres undefined),inactive,inactive
COc1ccc(NS(=O)(=O)c2ccccc2)cc1NS(=O)(=O)c1ccccc1,inactive,inactive
FC(F)(F)c1ccccc1-c1nc(NCc2ccc(-c3ccc(Cl)cc3)cc2)c2ccccc2n1,inactive,inactive
CC(=O)Nc1cc2c(s1)CNCC2,inactive,inactive
CC(C)(O)C1Cc2c(ccc(C(=O)CCc3ccccc3)c2O)O1 (centres undefined),inactive,inactive
FC(F)(F)c1cccc(N2CCN(C(=S)Nc3nccc4ccccc34)CC2)c1,inactive,inactive
COc1cc(O)c(C(CC(=O)N2CCCC(C)C2)c2ccc(OC)c(OC)c2)c(OC)c1 (centres undefined),inactive,inactive
COc1ccc(Cl)cc1S(=O)(=O)N1CCN(S(=O)(=O)c2ccc3c(c2)OCCO3)CC1,inactive,inactive
O=C(CSc1ncnc2sc3c(c12)CCCCC3)NCc1ccco1,inactive,inactive
O=C(Nc1ccc(-c2nc3ccccc3[nH]2)cc1)Nc1ccc2c(c1)CCCO2,inactive,inactive
C=Cc1ccc(C(=O)N2CCCC(CCC(=O)N3CCN(c4ccccn4)CC3)C2)cc1 (centres undefined),inactive,inactive
Cc1cc2c(s1)c1cnn(Cc3cccc(Cl)c3)c(=O)c1n2C,inactive,inactive
Cc1cc(N[S+](=O)([O-])c2ccc(NC(=O)Cc3ccc(C(F)(F)F)c(F)c3)cc2)no1,inactive,inactive
Cc1ccc(NS(=O)(=O)c2ccc3ccccc3c2)cc1C,inactive,inactive
O=C(CSc1nc2ccc(S(=O)(=O)N3CCOCC3)cc2[nH]1)N1CCOCC1,inactive,inactive
Cn1nnnc1Sc1ncnc2scc(-c3ccccc3S(C)(=O)=O)c12,inactive,inactive
CN(CCc1cnc[nH]1)c1ncnc2ccc(-c3ccc4c(c3)OCO4)cc12,inactive,inactive
O=C(Cc1ccccc1)Nc1ncnc2c1C(c1ccccc1)c1c(ccc3ccccc13)O2 (centres undefined),inactive,inactive
